{
  "source": "PubChem BioAssay (Tox21)",
  "note": "“And” between values parts separate entries of the source, which are not always exact repeats. Equal values may be shown once. Results filed as inconclusive are left out. The source made the active and inactive calls. Calls follow the shape of the dose curve; as a rule, active = well fitted activation curve with a large enough effect in the repeat runs; inconclusive = weak or mixed curves; inactive = flat fitted curve, though single readings scatter. % is scaled to controls: 0 for no effect and ±100 for the full control effect; potency is read from the fitted curve at half-maximal effect.",
  "data": [
    {"experiment": "A CellTox Green Cytotoxicity Assay to monitor cytotoxicity in HEK293 cells - 16 hour (AID 1224888); also: nearly all actives have a fitted effect of over 35% in size", "details": "CellTox Green fluorescence; series mostly up to 76.8 µM; activity change: at the top concentration", "from_the_text": "National Center for Advancing Translational Sciences [NCATS]\nNIH Chemical Genomics Center [NCGC]\nU.S. Environmental Protection Agency [EPA]\nNational Institutes of Environmental Health Sciences [NIEHS]\nNational Toxicology Program [NTP]\nCell-based models are critical for drug discovery. Determining the natural cytotoxic effects resulting from test compounds is an essential research activity. A CellTox Green Cytotoxicity Assay to monitor cytotoxicity in real time of continues cell culture during 40 hours of the compound treatment was used to screen Tox21 10K library compounds in Hek293 cells. CellTox Green Cytotoxicity Assay is a nonlytic, homogeneous, biofluorescent method to measure cytotoxicity in cell culture after experimental manipulation. The assay system uses a proprietary asymmetric cyanine dye that is excluded from viable cells but preferentially stains the dead cell's DNA. […] Viable cells produce no appreciable increases in fluorescence. Therefore, the fluorescence signal produced by the binding interaction with dead cell DNA is proportional to cytotoxicity.\nThe mixture of Hek293 cell suspension and reagents were dispensed at 600cells/6 ul/well in 1536-well tissue culture treated black solid bottom plates using a Multidrop dispenser. After the assay plates were incubated at a 37 C/5% CO2 incubator for 5 hours, 23 nL of compounds dissolved in DMSO, positive and negative controls was transferred to the assay plate by a pintool work station. The plates were incubated at 37 C for 40 hours. The fluorescence intensity were measured at 0h, 8h, 16h, 24h, 32h and 40h time points using ViewLux plate reader during compound treatment.", "values": [
      {"smiles": "CC(C)(C)NCC(O)c1cc(O)cc(O)c1", "note": "(stereo not given)", "activity change": "2.02% [at 35.3 µM, stronger effect = higher value] (inactive)"},
      {"smiles": "COc1ccc(Cc2cnc(N)nc2N)cc1OC", "activity change": "-3.05% [at 35.3 µM, stronger effect = higher value] (inactive)"},
      {"smiles": "O=C(O)c1cc(Cl)cc(Cl)c1", "activity change": "6.8% (inactive)"},
      {"smiles": "CC(=O)OCC1=C(C(=O)O)N2C(=O)[C@@H](NC(=O)Cc3cccs3)[C@H]2SC1", "activity change": "1.99% [at 35.3 µM, stronger effect = higher value] (inactive)"},
      {"smiles": "Nc1cc(S(=O)(=O)O)cc2cc(S(=O)(=O)O)cc(O)c12", "Potency": "inactive"},
      {"smiles": "Cc1ccnc2c1NC(=O)c1cccnc1N2C1CC1", "Potency": "inactive"},
      {"smiles": "CC(=O)C1=C(C)[C@@H]2C[C@@]3(C1)[C@H](C)CC[C@H]3C2(C)C", "Potency": "inactive"},
      {"smiles": "Cc1cccc2n[nH]nc12", "Potency": "inactive"},
      {"smiles": "Nc1ccc(O)cc1", "Potency": "inactive"},
      {"smiles": "CN1C(=O)c2ccc([N+](=O)[O-])cc2C1=O", "activity change": "-5.95% (inactive)"},
      {"smiles": "c1ccc2c(c1)CCCC2C1=NCCN1", "note": "(stereo not given)", "activity change": "2.07% [at 35.3 µM, stronger effect = higher value] (inactive)"},
      {"smiles": "O=C(Cl)c1cccc(C(=O)Cl)c1", "Potency": "inactive"},
      {"smiles": "C=C(C)C1CC=C(C)C(OC(C)=O)C1", "note": "(stereo not given)", "Potency": "inactive"},
      {"smiles": "O=C(O)Cn1cnnn1", "activity change": "-13% [at 35.3 µM, stronger effect = higher value] (inactive)"},
      {"smiles": "O=C1Nc2ccccc2C1(c1ccc(O)cc1)c1ccc(O)cc1", "Potency": "inactive"},
      {"smiles": "O=C1CC2(CCCC2)CC(=O)N1CCCCN1CCN(c2ncccn2)CC1", "Potency": "inactive"},
      {"smiles": "CC(C)(C)NC(=O)[C@@H]1CN(Cc2cccnc2)CCN1C[C@@H](O)C[C@@H](Cc1ccccc1)C(=O)N[C@H]1c2ccccc2C[C@H]1O", "Potency": "inactive"},
      {"smiles": "O=C(O[C@@H]1Cc2c(O)cc(O)cc2O[C@@H]1c1cc(O)c(O)c(O)c1)c1cc(O)c(O)c(O)c1", "Potency": "inactive"},
      {"smiles": "c1cnc2cc3c(cc2n1)C1CNCC3C1", "activity change": "0.605% [at 35.3 µM, stronger effect = higher value] (inactive)"},
      {"smiles": "CC(N)=O", "activity change": "9.63% [at 200 µM, stronger effect = higher value] (inactive)"},
      {"smiles": "CCn1c2ccccc2c2cc(N)ccc21", "Potency": "inactive"},
      {"smiles": "Cc1c(O)cccc1C(=O)N[C@@H](CSc1ccccc1)[C@H](O)CN1C[C@H]2CCCC[C@H]2C[C@H]1C(=O)NC(C)(C)C", "Potency": "inactive"},
      {"smiles": "CCN(CC)C(=O)Nc1ccc(OCC(O)CNC(C)(C)C)c(C(C)=O)c1", "note": "(stereo not given)", "activity change": "-19.7% [at 35.3 µM, stronger effect = higher value] (inactive)"},
      {"smiles": "CC[C@H]1CN2CCc3cc(OC)c(OC)cc3[C@@H]2C[C@@H]1C[C@H]1NCCc2cc(OC)c(OC)cc21", "activity change": "10.5% [at 35.3 µM, stronger effect = higher value] (inactive)"},
      {"smiles": "C/C=C/c1ccc(OCC)c(O)c1", "activity change": "3.38% (inactive)"},
      {"smiles": "C[N+]1([O-])CCOCC1", "activity change": "-14.2% (inactive)"},
      {"smiles": "CC[C@]1(O)C[C@@H]2CN(CCc3c([nH]c4ccccc34)[C@@](C(=O)OC)(c3cc4c(cc3OC)N(C)[C@H]3[C@@](O)(C(=O)OC)[C@H](OC(C)=O)[C@]5(CC)C=CCN6CC[C@]43[C@@H]65)C2)C1", "Potency": "inactive"},
      {"smiles": "NC(Cc1ccc(Cl)cc1)C(=O)O", "note": "(stereo not given)", "activity change": "-4.15% [at 0.29 µM, stronger effect = higher value] (inactive)"},
      {"smiles": "CCCCCC(=O)O[C@]1(C(C)=O)CC[C@H]2[C@@H]3CCC4=CC(=O)CC[C@]4(C)[C@H]3CC[C@@]21C", "activity change": "7.84% [at 35.3 µM, stronger effect = higher value] (inactive)"},
      {"smiles": "CCCCCCCCCCCCCC[P+](CCCC)(CCCC)CCCC", "Potency": "17.3 µM (active) and 19.5 µM (active)"},
      {"smiles": "CC1COC(=O)O1", "note": "(stereo not given)", "Potency": "inactive"},
      {"smiles": "CC(C)CCOCc1ccccc1", "activity change": "21.5% (inactive)"},
      {"smiles": "Cc1ccc(-c2cc(C(F)(F)F)nn2-c2ccc(S(N)(=O)=O)cc2)cc1", "activity change": "-1.9% [at 35.3 µM, stronger effect = higher value] (inactive)"},
      {"smiles": "Cc1ccc(S(=O)(=O)Oc2ccc(N=Nc3ccc(-c4ccc(N=Nc5c(O)ccc6cc(S(=O)(=O)O)cc(S(=O)(=O)O)c56)c(C)c4)cc3C)cc2)cc1", "Potency": "inactive"},
      {"smiles": "NC12CC3CC(CC(C3)C1)C2", "activity change": "-12.1% [at 35.3 µM, stronger effect = higher value] (inactive)"},
      {"smiles": "CCOc1ccccc1C(N)=O", "Potency": "inactive"},
      {"smiles": "CC(C)CCOC(=O)c1ccc(N(C)C)cc1", "activity change": "0.171% [at 35.3 µM, stronger effect = higher value] (inactive)"},
      {"smiles": "O=Cc1ccc(Cl)cc1", "activity change": "-3.59% (inactive)"},
      {"smiles": "CCCCC(CC)COC(=O)CC(C(=O)OCC(CC)CCCC)S(=O)(=O)O", "note": "(stereo not given)", "Potency": "19.5 µM (active)"},
      {"smiles": "CCC(C)(C)C(=O)O[C@H]1C[C@@H](C)C=C2C=C[C@H](C)[C@H](CC[C@@H]3C[C@@H](O)CC(=O)O3)[C@H]21", "activity change": "-9.02% (inactive)"}
    ]}
  ]
}
